Measured values reported in PubChem BioAssay AID602193 (The Scripps Research Institute Molecular Screening Center, 2012).
Among all 1,600 compounds or so, about 410 (26%) were called active.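 How the source made its calls: active means mean inhibition over triplicates above the low-control well mean plus 3 SD, set per campaign (cut at about 13% in these data); inactive means the rest.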 The full list was thinned out, with actives kept by preference.

Experiment: forskolin-stimulated cAMP inhibition in U2OS – cell-based, TR-FRET, triplicate, counter-screen for MC4R biased antagonist project (AID 602193);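 further: signal is single emission at 671 nm which falls as cellular cAMP rises; 0% = forskolin-stimulated wells and 100% = buffer without forskolin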
Conditions: parental U2OS, LANCE TR-FRET, at 6.5 µM, active compounds read high

Row | Structure (SMILES) | inhibition
1 | COc1cccc(N2C(=O)NC(=O)/C(=C\c3ccc([N+](=O)[O-])s3)C2=O)c1 | 0.64% (inactive)
2 | Cc1cccc(N2C(=O)NC(=O)/C(=C\c3cnn(-c4ccccc4)c3)C2=O)c1 | 14.2% (active)
